In PubChem BioAssay (NCI) one finds growth inhibition data, which are given here for 40 compounds.

This is part of a sample that, as a whole, favours compounds with a hit. Of some 79,000 tested, about 15% had one in any assay. Values without a mark were called inactive. The source made the active and inactive calls. No stated cut-off is given here; in the data, active means growth inhibition above about 70%; inactive means the rest.

The nature of one assay: NCI Yeast Anticancer Drug Screen. Data for the mec2-1 strain (AID 157). To be noted: S. cerevisiae mec2-1 strain, at 5.0 µM (retest, dose inferred, filed as 0.5), hits give high values. The gist of the method:
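Growth inhibition is read against vehicle-treated controls after compound exposure of the mec2-1 yeast strain, which is defective in DNA damage repair or cell cycle control.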
In the case of `CC/C=C(\C)CC(C)O` (stereo not drawn), the growth inhibition was -4%.
On to `CCC(c1ccc(Cl)cc1)C(C#N)c1ccc(Cl)cc1` (stereo not drawn), for which the growth inhibition is -1%.
Same read-out and setting: the figure for `CN1/C(=C/C=C/C(I)=C/C=C/C2=[N+](C)c3ccccc3C2(C)C)C(C)(C)c2ccccc21` is 8%; for `Nc1ccc(N)c2c1C(=O)c1ccccc1C2=O` it is -1%; for `CN1C=COC1N=C1CCCCC1` (stereo not drawn) it is -1%.
As to `Clc1ccc(Cc2nc3ccccc3s2)c(Cl)c1`, the growth inhibition was 36%.
`O=CC1(c2ccc(Cl)cc2)NC(=O)NC1=O` (stereo not drawn): the growth inhibition was -1%.
In the case of `O=C(CSc1nnc(-c2ccc(N=Cc3ccc(Cl)cc3)cc2)o1)Nc1ccc(Cl)cc1Cl`, the growth inhibition is -1%.
For `O=C(Oc1ccccc1)C1CCCCC1C(=O)Oc1ccccc1` (stereo not drawn), the growth inhibition was -19%.
On to `O=C(O)Cc1ccc2c(c1O)C(=O)c1ccccc1C2=O`, for which the growth inhibition was 0%.
On the same count and under the same terms, the figure for `O=[N+]([O-])c1cccc(F)c1O` is 6%; for `CCc1nc2c(O)ccc(O)c2nc1C` it is -43%.
For `COC(=O)N/N=C(/CC1(O)C(=O)Nc2ccccc21)c1ccc(Cl)cc1Cl` (stereo not drawn), the growth inhibition was 10%.

The assay is the same for the next values; noted with them: S. cerevisiae mec2-1 strain, at 50.0 µM (retest, dose inferred, filed as 5.0), hits give high values.
Consider `CCCCCCCCCC1OCC(C)O1` (stereo not drawn), for which the growth inhibition was 30%.
Consider `O=[N+]([O-])c1ccc2c(c1)/C(=C/c1ccc(O)cc1)c1ccccc1-2`, for which the growth inhibition was 82% (active).
For the compound `COc1cc2c(cc1OC(C)=O)C(=O)C(Br)(Br)CCC2`, the growth inhibition was 99% (active).
For the compound `COC(=O)c1cc2c(oc1=O)-c1ccccc1N(C=O)C2`, the growth inhibition is -11%.
On the same count and under the same terms, the figure for `CC(=O)Nc1ccc(S(=O)(=O)/N=C2\C=CC(=O)c3ccccc32)cc1` is 24%; for `C/C(=N/NC(=S)N(C)C)c1ccccc1O` it is 9%.
`CC(CN(C)C)C(=O)/C=C/c1c(Cl)cccc1Cl` (stereo not drawn): the growth inhibition was 96% (active).
On to `N#CC(O)C(Br)(Br)Br` (stereo not drawn), for which the growth inhibition was 38%.
With `C=Cc1cc(N=Nc2ccc([N+](=O)[O-])cc2)ccc1N(C)C`, the growth inhibition is -2%.
As to `Cc1cccnc1NC(=S)Nc1ccccc1Cl`, the growth inhibition is 99% (active).
Still for that read-out and setting: to `O=C1C=CC(=O)c2c(O)c(N3CCC[C@@H]3CO)c(Cl)c(O)c21` belongs 64%; to `Cc1cc(C(=O)O)c(C)c2c1sc1ccccc12`, 79% (active); to `COc1cccc2c1OC(c1ccc(Cl)cc1)C([N+](=O)[O-])=C2` (stereo not drawn), 95% (active).
On the same count and under the same terms, the figure for `CC1=C(C(=O)Nc2cccc(Cl)c2)C(c2ccccc2F)C(C(=O)Nc2cccc(Cl)c2)=C(C)N1` is 49%.
As for `Cc1ccc(C2C(O)=C(c3ccccc3)Sc3ccc(C)cc32)cc1` (stereo not drawn), the growth inhibition is 77% (active).
The same measure, in the same setting: the figure for `CC(=O)Oc1ccc(C)c(C(C)C(Cl)(Cl)Cl)c1` (stereo not drawn) is 50%.
For the compound `CCCC(=O)Oc1ccc(-c2ccc(Br)cc2)cc1`, the growth inhibition is 93% (active).
Turning to `CCCCC#CCOC(=O)c1cc([N+](=O)[O-])cc([N+](=O)[O-])c1`, the growth inhibition was 100% (active).
With `COC(=O)c1ccc(Cl)c(Cl)c1`, the growth inhibition was 2%.
On the same count and under the same terms, to `Cc1cc(Br)c2ccccc2c1N` belongs 39%; to `C=C1N(S(=O)(=O)c2ccc(C)cc2)C(=O)OCC12CCCC2`, -21%; to `CCCCCCCCN=C(N)c1ccc(C(=O)OCC2CCCCC2)cc1`, 100% (active).
Regarding `Nc1ccc2ccc3cccc4ccc1c2c34`, the growth inhibition is 98% (active).
Take `C=C(Br)CN(CC(=C)Br)C(C)=O`: the growth inhibition is 14%.
With `[Ce+3].[Cl-].[O-]/N=C(\c1ccccc1)c1ccccn1.[O-]/N=C(\c1ccccc1)c1ccccn1.[O-]/N=C(\c1ccccc1)c1ccccn1`, the growth inhibition was 76% (active).
Take `O=CCCCc1cc2c(cc1Br)CCC2`: the growth inhibition is 62%.
Same read-out and setting: the figure for `C1=C(CC2=C[P+](c3ccccc3)(c3ccccc3)C=C(c3ccccc3)O2)OC(c2ccccc2)=C[P+]1(c1ccccc1)c1ccccc1` is 98% (active).
As for `CC/C=C(\C)CC(C)O` (stereo not drawn), the growth inhibition is 3%.
With `CCC(c1ccc(Cl)cc1)C(C#N)c1ccc(Cl)cc1` (stereo not drawn), the growth inhibition was 33%.
The same measure, in the same setting: to `CN1/C(=C/C=C/C(I)=C/C=C/C2=[N+](C)c3ccccc3C2(C)C)C(C)(C)c2ccccc21` belongs 89% (active); to `Nc1ccc(N)c2c1C(=O)c1ccccc1C2=O`, 11%.
Turning to `CN1C=COC1N=C1CCCCC1` (stereo not drawn), the growth inhibition was -5%.
Regarding `Clc1ccc(Cc2nc3ccccc3s2)c(Cl)c1`, the growth inhibition is 99% (active).
On to `O=CC1(c2ccc(Cl)cc2)NC(=O)NC1=O` (stereo not drawn), for which the growth inhibition was -3%.
For the compound `O=C(CSc1nnc(-c2ccc(N=Cc3ccc(Cl)cc3)cc2)o1)Nc1ccc(Cl)cc1Cl`, the growth inhibition is 99% (active).
Turning to `O=C(Oc1ccccc1)C1CCCCC1C(=O)Oc1ccccc1` (stereo not drawn), the growth inhibition was 10%.
Regarding `O=C(O)Cc1ccc2c(c1O)C(=O)c1ccccc1C2=O`, the growth inhibition is 31%.
In the case of `O=[N+]([O-])c1cccc(F)c1O`, the growth inhibition was 79% (active).
Regarding `CCc1nc2c(O)ccc(O)c2nc1C`, the growth inhibition was -11%.
Turning to `COC(=O)N/N=C(/CC1(O)C(=O)Nc2ccccc21)c1ccc(Cl)cc1Cl` (stereo not drawn), the growth inhibition was 97% (active).

The same assay, now with this note: S. cerevisiae mec2-1 strain, at 50.0 µM, hits give high values.
As for `CCCCCCCCCC1OCC(C)O1` (stereo not drawn), the growth inhibition was 44.6%.
As to `O=[N+]([O-])c1ccc2c(c1)/C(=C/c1ccc(O)cc1)c1ccccc1-2`, the growth inhibition is 88.8% (active).
Take `COc1cc2c(cc1OC(C)=O)C(=O)C(Br)(Br)CCC2`: the growth inhibition was 98.5% (active).
As to `COC(=O)c1cc2c(oc1=O)-c1ccccc1N(C=O)C2`, the growth inhibition was -8.75%.
Turning to `CC(=O)Nc1ccc(S(=O)(=O)/N=C2\C=CC(=O)c3ccccc32)cc1`, the growth inhibition is 54.6%.
On to `C/C(=N/NC(=S)N(C)C)c1ccccc1O`, for which the growth inhibition was 86.3% (active).
Same read-out and setting: to `CC(CN(C)C)C(=O)/C=C/c1c(Cl)cccc1Cl` (stereo not drawn) belongs 46.4%.
As for `N#CC(O)C(Br)(Br)Br` (stereo not drawn), the growth inhibition is 74.3% (active).
The same measure, in the same setting: to `C=Cc1cc(N=Nc2ccc([N+](=O)[O-])cc2)ccc1N(C)C` belongs 4.2%; to `Cc1cccnc1NC(=S)Nc1ccccc1Cl`, 91.3% (active); to `O=C1C=CC(=O)c2c(O)c(N3CCC[C@@H]3CO)c(Cl)c(O)c21`, 41.5%.
`Cc1cc(C(=O)O)c(C)c2c1sc1ccccc12`: the growth inhibition is 27.2%.
As to `COc1cccc2c1OC(c1ccc(Cl)cc1)C([N+](=O)[O-])=C2` (stereo not drawn), the growth inhibition is 89% (active).
In the case of `CC1=C(C(=O)Nc2cccc(Cl)c2)C(c2ccccc2F)C(C(=O)Nc2cccc(Cl)c2)=C(C)N1`, the growth inhibition was 81.8% (active).
On to `Cc1ccc(C2C(O)=C(c3ccccc3)Sc3ccc(C)cc32)cc1` (stereo not drawn), for which the growth inhibition is 2.45%.
On to `CC(=O)Oc1ccc(C)c(C(C)C(Cl)(Cl)Cl)c1` (stereo not drawn), for which the growth inhibition was 42.8%.
Take `CCCC(=O)Oc1ccc(-c2ccc(Br)cc2)cc1`: the growth inhibition was 93.6% (active).
The same measure, in the same setting: to `CCCCC#CCOC(=O)c1cc([N+](=O)[O-])cc([N+](=O)[O-])c1` belongs 98.5% (active); to `COC(=O)c1ccc(Cl)c(Cl)c1`, 6.75%.
For `Cc1cc(Br)c2ccccc2c1N`, the growth inhibition was 54.2%.
Regarding `C=C1N(S(=O)(=O)c2ccc(C)cc2)C(=O)OCC12CCCC2`, the growth inhibition was -1.5%.
Take `CCCCCCCCN=C(N)c1ccc(C(=O)OCC2CCCCC2)cc1`: the growth inhibition was 99.7% (active).
Still for that read-out and setting: to `Nc1ccc2ccc3cccc4ccc1c2c34` belongs 0.45%.
For the compound `C=C(Br)CN(CC(=C)Br)C(C)=O`, the growth inhibition was -11.1%.
Regarding `[Ce+3].[Cl-].[O-]/N=C(\c1ccccc1)c1ccccn1.[O-]/N=C(\c1ccccc1)c1ccccn1.[O-]/N=C(\c1ccccc1)c1ccccn1`, the growth inhibition was 85.4% (active).
Same read-out and setting: the figure for `O=CCCCc1cc2c(cc1Br)CCC2` is 70.9% (active); for `C1=C(CC2=C[P+](c3ccccc3)(c3ccccc3)C=C(c3ccccc3)O2)OC(c2ccccc2)=C[P+]1(c1ccccc1)c1ccccc1` it is 88% (active).
Take `CC/C=C(\C)CC(C)O` (stereo not drawn): the growth inhibition is 43.8%.
As for `CCC(c1ccc(Cl)cc1)C(C#N)c1ccc(Cl)cc1` (stereo not drawn), the growth inhibition was 61.5%.
Consider `CN1/C(=C/C=C/C(I)=C/C=C/C2=[N+](C)c3ccccc3C2(C)C)C(C)(C)c2ccccc21`, for which the growth inhibition is 50.1%.
On the same count and under the same terms, to `Nc1ccc(N)c2c1C(=O)c1ccccc1C2=O` belongs 11.7%; to `CN1C=COC1N=C1CCCCC1` (stereo not drawn), -7%.
With `Clc1ccc(Cc2nc3ccccc3s2)c(Cl)c1`, the growth inhibition was 93.3% (active).
`O=CC1(c2ccc(Cl)cc2)NC(=O)NC1=O` (stereo not drawn): the growth inhibition is -1.7%.
Still for that read-out and setting: the figure for `O=C(CSc1nnc(-c2ccc(N=Cc3ccc(Cl)cc3)cc2)o1)Nc1ccc(Cl)cc1Cl` is 99.2% (active); for `O=C(Oc1ccccc1)C1CCCCC1C(=O)Oc1ccccc1` (stereo not drawn) it is 26.4%.
With `O=C(O)Cc1ccc2c(c1O)C(=O)c1ccccc1C2=O`, the growth inhibition is 67.2%.
On the same count and under the same terms, to `O=[N+]([O-])c1cccc(F)c1O` belongs 33.1%; to `CCc1nc2c(O)ccc(O)c2nc1C`, 62.9%; to `COC(=O)N/N=C(/CC1(O)C(=O)Nc2ccccc21)c1ccc(Cl)cc1Cl` (stereo not drawn), 98.5% (active).
